From PubChem BioAssay (NCI) come the findings set out here.

Common to all, as to assay: NCI-60 one-dose screen, 48 h (100 = growth as untreated, 0 = no growth, -100 = all killed)
Conditions in all cases: 10 µM unless noted

Experiment [1] relates to SR leukemia.
For experiment [2], the system named is RPMI-8226 leukemia.
For experiment [3], the system named is OVCAR-8 ovarian.
Experiment [4] relates to OVCAR-5 ovarian.
In experiment [5] the test system is OVCAR-4 ovarian.
Experiment [6] deals with SK-OV-3 ovarian.
Experiment [7] concerns OVCAR-3 ovarian.
Experiment [8] deals with HS 578T breast.
Experiment [9] deals with NCI/ADR-RES ovarian.
In experiment [10] the test system is T-47D breast.
Experiment [11] deals with BT-549 breast.
Experiment [12] has as its system MDA-MB-435 melanoma.
In experiment [13] the test system is SW-620 colon.
Experiment [14] has as its system MCF7 breast.
Experiment [15] deals with HCT-116 colon.
The subject of experiment [16] is HCC-2998 colon.
Experiment [17] deals with KM12 colon.
Experiment [18] deals with IGROV1 ovarian.

Compounds without any hit were thinned out: in the full panel of roughly 83,000, 20% have a hit.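 Step 1: grow cells in 96-well plates. Step 2: add test compound at a single concentration. Step 3: incubate 48 h. Step 4: record percent growth.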 A number with no mark means an inactive call. Calls of active or inactive are those of the source. Rule for the calls: active = growth percent below 10; inactive = the rest.

Regarding `CCN1CCN(C(=O)[C@@]2(C)CC[C@]3(C)CC[C@]4(C)C(=CC(=O)[C@@H]5[C@@]6(C)CC[C@H](OC7C[C@@H](O)[C@@H](O)C(C)O7)C(C)(C)[C@@H]6CC[C@]54C)[C@@H]3C2)CC1` (stereo not given in full), the growth in experiment [1] is -4.66% (active); in experiment [2], -25.7% (active); in experiment [3], 12.3%; in [4] it was 9.86% (active); in [5] it was 0.113% (active); in experiment [6], 113%. The growth is 105% in experiment [7]; 87.5% in experiment [8]; 47% in experiment [9]; 82.6% in [10]; 87.1% in experiment [11]; 20.4% in experiment [12]. Further, the growth was 36.7% in experiment [13]; 24.5% in experiment [14]; 1.7% (active) in [15]; 37.7% in experiment [16]; 30.8% in experiment [17].

For `COc1cnc2c(c1)C(=O)c1c-2n(CCCNC2=NCCS2)c(=O)c2cc([N+](=O)[O-])ccc12`, the growth in experiment [1] is -9.1% (active); in experiment [2], -32.1% (active); in experiment [3] it was -6.2% (active); in experiment [4] it was 28.9%; in experiment [5], -71.9% (active); in [6], 9.4% (active). The growth in [18] was -0.756% (active); in experiment [7], -71.1% (active); in experiment [8], 69.9%; in [10], 14.4%; in experiment [11], 35%; in experiment [12], -92.7% (active). The growth in [13] is -59% (active); in experiment [14], -51.3% (active); in [15], -66.4% (active); in experiment [16], -61.2% (active); in experiment [17], -43.9% (active).

On to `Cn1c2c(Cl)c(Cl)ccc2c2c(C#N)c[nH]c(=O)c21`, for which the growth was 112% in [1]; 65.2% in experiment [2]; 91.2% in experiment [3]; 123% in [4]; 99.5% in experiment [5]; 107% in experiment [6]. For the same compound, the growth in [18] was 89.5%; in experiment [7] it was 110%; in experiment [8], 84.5%; in experiment [10] it was 102%; in [11], 120%; in experiment [12], 115%. In addition, the growth in [13] was 106%; in experiment [14] it was 96.5%; in [15], 92.7%; in [16] it was 97.2%; in experiment [17] it was 111%.

Consider `Clc1cc(Cl)cc(Nc2ccc3c(OCCCN4CCOCC4)cccc3n2)c1`, for which the growth is 6.22% (active) in experiment [1]; 11.1% in experiment [2]; 81.8% in experiment [3]; 49.3% in experiment [4]; 65.3% in [5]; 75.8% in experiment [6]. Moreover, the growth was 64.8% in [7]; 35.9% in experiment [8]; 60.9% in experiment [9]; 60.4% in experiment [10]; 72.7% in [11]; 57.4% in [12]. Moreover, the growth in experiment [13] is -41.9% (active); in experiment [14] it was 21.6%; in experiment [15], 27.5%; in [16], 36.7%; in experiment [17] it was -51.2% (active).

Consider `COC(=O)[C@]12CC[C@@H](C)[C@H](C)[C@@H]1C1=CC[C@@H]3[C@@]4(C)C[C@@H](OC(C)=O)[C@H](OC(C)=O)[C@@](C)(COC(C)=O)[C@@H]4[C@H](O)C[C@@]3(C)[C@]1(C)CC2`, for which the growth was 2.75% (active) in [1]; 5.96% (active) in experiment [2]; 16.9% in experiment [3]; 34.6% in experiment [4]; 19.3% in experiment [5]; 2.45% (active) in [6]. Further, the growth was 36.7% in [18]; 15% in experiment [7]; 35.9% in experiment [8]; -13.6% (active) in experiment [10]; 0.787% (active) in experiment [11]; 17.4% in experiment [12]. Also, the growth in [13] is 20.7%; in experiment [14], 5.21% (active); in experiment [15], 9.38% (active); in experiment [17], 8.42% (active).

For `COc1cnc2c(c1)C(=O)c1c-2n(CCCN2CCN(CCO)CC2)c(=O)c2cc([N+](=O)[O-])ccc12`, the growth in experiment [1] was -12.5% (active); in [2], 44.6%; in experiment [3] it was 52.5%; in experiment [4], 132%; in experiment [5], 79.4%; in experiment [6] it was 54.8%. The growth in [18] was 74.2%; in experiment [7] it was 84.4%; in [8], 84.9%; in [10], 64.4%; in experiment [11] it was 65.6%; in [12] it was 40.8%. For the same compound, the growth in experiment [13] is -48.8% (active); in [14], -6.37% (active); in experiment [15], -87.6% (active); in experiment [16], 80%; in experiment [17], 32.4%.

With `Cc1cccc2c1NC(=O)[C@@]21[C@H](C(=O)c2ccccc2)[C@]2(C(=O)Nc3ccccc32)[C@H]2CCCN21`, the growth was -6.48% [100 µM] (active) in [1]; 30.9% [100 µM] in [2]; -17.2% [100 µM] (active) in [3]; 101% [100 µM] in experiment [4]; -20.3% [100 µM] (active) in [5]; 11.1% [100 µM] in experiment [6]. Moreover, the growth in [18] was 43% [100 µM]; in experiment [7] it was 2.54% [100 µM] (active); in experiment [8], 16% [100 µM]; in experiment [10] it was 32.6% [100 µM]; in experiment [11], 10.4% [100 µM]; in experiment [12] it was 61.8% [100 µM]. Further, the growth in experiment [13] was 11.7% [100 µM]; in [14], -4.76% [100 µM] (active); in experiment [15], -36.1% [100 µM] (active); in experiment [16] it was 19.7% [100 µM]; in [17], 40.3% [100 µM].

For the compound `C=C(C)[C@@H]1CC[C@]2(C)CC[C@]3(C)[C@H](CC[C@@H]4[C@@]5(C)CCCNC(C)(C)[C@@H]5CC[C@]43C)[C@@H]12`, the growth is 1.2% (active) in experiment [1]; 30.1% in experiment [2]; 84.1% in experiment [3]; 107% in [4]; 94.5% in experiment [5]; 113% in [6]. Further, the growth was 76.2% in experiment [7]; 101% in experiment [8]; 97.3% in experiment [9]; 76% in [10]; 101% in [11]; 84.6% in experiment [12]. Further, the growth in [13] was 2.47% (active); in experiment [14], 33.3%; in experiment [15], 5.39% (active); in [16], 66%; in experiment [17], 66.8%.
